Source: the supplement of paper PMC6555819

How the values were obtained:
Assay in all cases: PBM binding z-score (relative to random genomic background probes); higher = stronger binding; sequences stand for … in GC…GCGATTGACAGCGTAGAATGAAGG
[1] = system: PPARg:RXRa DBDmut IVT, anti-RXR (DBD mutation: RXRa K156A/R161A, NR concentration 270 nM, RXRa partner concentration 90 nM)
Outline: (§1)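 Probes were double-stranded and carried 34-nt variable regions with direct-repeat seeds, single-nucleotide variants, half-site ablations and random human genomic background sequences, printed on custom Agilent 4×180K protein-binding microarrays. Arrays were incubated 1 h with ligand-free nuclear receptor dimers in PBS pH 7.4, 2% milk, 0.02% Triton X-100, 1 mM DTT, 0.2 mg/mL BSA and 0.4 mg/ml salmon testes DNA. Antibodies against each partner (one per run) detected binding, and scanned fluorescence was regression-normalized. Binding z-scores use the random background probes as reference.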

[2] = system: PPARg:RXRa IVT, anti-PPARg (NR concentration 270 nM, RXRa partner concentration 90 nM)
Outline: as §1

[3] = system: PPARg DBDmut:RXRa IVT, anti-PPARg (DBD mutation: PPARg1 K132A/R137A, NR concentration 270 nM, RXRa partner concentration 90 nM)
Outline: as §1

[4] = system: PPARg DBDmut IVT, anti-PPARg (DBD mutation: PPARg1 K132A/R137A, NR concentration 270 nM)
Outline: as §1

[5] = system: PPARg homodimer (NR concentration 180 nM)
Outline: as §1

[6] = system: PXR:RXRa (NR concentration 270 nM, RXRa partner concentration 90 nM)
Outline: as §1

[7] = system: PXR homodimer (NR concentration 270 nM)
Outline: as §1

[8] = system: RARa:RXR (NR concentration 270 nM, RXRa partner concentration 90 nM)
Outline: as §1

[9] = system: RARa homodimer (NR concentration 270 nM)
Outline: as §1

[10] = system: RARb:RXRa (NR concentration 270 nM, RXRa partner concentration 90 nM)
Outline: as §1

Sequence | PBM binding z-score [1] | PBM binding z-score [2] | PBM binding z-score [3] | PBM binding z-score [4] | PBM binding z-score [5] | PBM binding z-score [6] | PBM binding z-score [7] | PBM binding z-score [8] | PBM binding z-score [9] | PBM binding z-score [10]
CATACAGGGTCAGCTAGACCAGAGTAGGGACGGC | 1.02 | 2.59 | 1.26 | 0.0987 | 1.43 | 2.03 | -0.458 | 3.16 | 0.685 | 4.07
CCGAGTCGGTTATGGGGCATTCAGGCAACGGTGA | 0.293 | 0.608 | -1.56 | -1.49 | 0.196 | -0.541 | -0.48 | -0.567 | -0.241 | 0.404
ATCTCTAGGTAACCAAGTTCAGTGGATGCCGAAC | 3.66 | 2.83 | 0.893 | 0.352 | 0.334 | 1.94 | 1.5 | 0.454 | 0.529 | 1.18
ACTAGTTGGTCAGCTGAGGTGACACACAATTCGG | 1.56 | 2 | 0.518 | 0.422 | 0.486 | 0.897 | 0.101 | 1.27 | -0.129 | 1.45
GATACAGGCTCAGCTAGAGGCCAGAGTATGGAAA | -1.07 | -0.379 | -0.391 | -1.01 | -0.531 | -0.951 | -0.872 | -0.733 | -0.86 | -0.294
TCTCGGAGGACCCGAAAGGTCAGAGCTCGACATC | 1.1 | 0.853 | -0.22 | -0.929 | 1.7 | 3.45 | -0.23 | 4.13 | 0.185 | 3.68
AGAATGTGGTTAAGATCAGGGAAACAGAATACAT | -0.145 | 0.0486 | 0.832 | 0.677 | 0.635 | 0.308 | 0.679 | 0.217 | 0.647 | 0.103
CTCGAAAGGTCGGTGGAGGTGAGTATACGGATAA | 0.0934 | 0.827 | 1.01 | -0.175 | 1.03 | 2.39 | -0.0117 | 2.63 | 0.0288 | 2.89
CGTCCAAGGTCAGAGGAGGTCAGTGAAGACAGAT | 1.93 | 3.41 | 0.0529 | -0.477 | 3.97 | 6.58 | 2.7 | 5.37 | 1.91 | 5.22
ATCTCTAGGTAACCGAGTTCAGTGAATGCCGAAC | 3.51 | 2.9 | 0.719 | 0.977 | 0.0322 | 2.93 | 2.94 | 1.04 | 0.216 | 0.826
TCTTGTAGATCAGCCGGTTAAGAAAGCTGGCCAA | 1.7 | -0.0533 | -0.491 | 0.198 | -0.81 | -0.0108 | -0.447 | 0.0162 | -0.458 | -0.316
GCTAGTTGGTCAGTAAAAGTTCACACACCGGTCG | 0.674 | 0.916 | -0.358 | 0.138 | 2.26 | 3.43 | 3.27 | 2.53 | 1.14 | 2.73
ATCTCTAGGTAAAGTTCAGTCAAAGATCGATAGA | 1.91 | 2.68 | 1.08 | 1.44 | 1.63 | 2.32 | 1.93 | 1.48 | 1.68 | 2.55
TCTAGTTGATCAAAGGTCACACACTCGAAATGCG | 2.34 | 4.45 | 1.08 | 1.36 | 4.93 | 5.73 | 2.14 | 6.33 | 3.64 | 4.85
CCTACTGGGCCAAAAAGGTCATCGATGCCGATAA | 3.54 | 4.4 | -0.683 | 0.00778 | 3.39 | 4.69 | 1.58 | 5.26 | 2.06 | 4.53
TCTAGTTGGTCACGGATGTCACACACGACGGGTA | 2.2 | 2.89 | 1.14 | 1.42 | 1.14 | 0.836 | -0.124 | 0.724 | 0.648 | 1.88
CCGACTGGGGAAGAAAGGTTACCATACCATCCGG | -0.325 | 0.33 | -0.996 | -0.95 | 0.579 | 0.747 | -0.0818 | 1.3 | 0.0486 | 1.23
GCTGCTAGGGCAGGTTGGTCAGCTAACGGGTACG | 0.814 | 0.109 | -1.41 | -2.26 | -0.535 | -0.732 | -0.597 | -0.985 | -1.07 | 1.16
CAAACTAGGTCAAGGACAGTGAATCTCCGCACGC | 8.06 | 8.33 | 5.83 | 2.41 | 2.39 | 1.42 | 0.22 | 2.41 | 1.49 | 4.06
CGTCAAAGTTCAACTCAGGTAACGTAAAGCACGC | 0.639 | 2.02 | 0.699 | 0.924 | 4.03 | 5.4 | 3.74 | 4.37 | 1.92 | 5.15
CCGACTGGGGCATAAGGTTACCATCAGCCAGCCC | 2.93 | 3.1 | -0.916 | -1.26 | 0.425 | 0.317 | -0.375 | 1.06 | -0.135 | 1.37
TAACCAAGGTGAGCTGAGGTCGTTGATCCAACTC | 0.67 | 1.99 | -0.13 | 0.366 | -0.0916 | 4.88 | 0.136 | 1.74 | -0.541 | 1.81
ATCGAAAGGTCGTGATGTGAGTATACAGAAAGGC | -0.177 | 1.63 | 1.58 | 1.08 | 1.07 | 2.71 | 0.368 | 3.38 | 0.598 | 3.68
CGAACGTGGGCATGAGTTGATAGCAAATGCCGAT | -0.469 | -0.859 | -1.14 | -1.08 | -1.28 | -0.855 | -0.719 | -1.12 | -0.791 | -0.401
